Reference: PubChem BioAssay (NCATS)
Where “and” joins values, the source holds several entries; their conditions need not be identical. Equal values may be shown once. Inconclusive results are not listed. Entries that show only a call come without a potency. Values without a mark were called inactive. Calls of active or inactive are those of the source. Calls come from the whole dose curve; as a rule, active = well fitted curve in the direction sought with a large enough effect; inconclusive = small, poorly fitted or top-dose-only effect, or another doubt; inactive = no such curve, though single readings can be large; an effect the other way counts as inactive or inconclusive.

Columns and labels:
[1] = qHTS Assay for Identifying Gametocytocidal Compounds (AID 743244);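 for max response: actives lower the fluorescent signal which means gametocytes are killed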; settings: P. falciparum 3D7 stage III-V gametocytes, alamarBlue, 72 h; max response: stronger effect = lower value
Method in brief: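 In this qHTS viability screen, late-stage 3D7 gametocytes are incubated with compound for 72 h, then with alamarBlue for 24 h; reduced resorufin fluorescence marks killing.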

[2] = qHTS assay to identify small molecule inhibitors of chordoma cells - UCH-1 (AID 1259355); note: nearly all actives have a fitted effect of over 55% in size; for potency: series mostly up to about 46 µM
Method in brief: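 Screening used approved and investigational drugs in 15-point titration against 800 seeded cells per well. A fixed combination of auranofin with camptothecin, doxorubicin, rubitecan and topotecan followed compound addition, and growth was scored by CellTiter-Glo after 48hr.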

[3] = qHTS assay to identify small molecule inhibitors of chordoma cells - UCH-2 (AID 1259356)
[4] = P-glycoprotein substrates identified in KB-8-5-11 adenocarcinoma cell line, qHTS therapeutic library screen (AID 1346987); settings: outcome: dose series up to 44.5 µM unless noted; note: nearly all actives have a fitted effect of over 65% in size
Method in brief: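 Human cervical adenocarcinoma KB-8-5-11 cells, selected in colchicine to over-express P-gp and assayed without it, were exposed for 72 h to titrated compounds. An ATP-based luminescent viability signal gave AC50.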
Potency is the fitted concentration of half-maximal effect.

Structure (SMILES) | max response [1] | Potency [2] | Potency [3] | Potency [4] | Potency [1]
CC1(C)C(\C=C/C=C\C=C/C=C2/N(CCCCS(=O)(=O)O)c3ccc4ccccc4c3C2(C)C)=[N+](CCCCS(=O)(=O)[O-])c2ccc3ccccc3c21 | 2.8% | inactive | inactive | inactive | 
OC[C@H]1O[C@@H](O[C@H]2[C@H](O)[C@@H](O)[C@H](O)O[C@@H]2CO)[C@H](O)[C@@H](O)[C@@H]1O | 2.58% | inactive | inactive | inactive | 
CC(=O)N[C@@H]([C@@H](O)[C@H](O)[C@H](O)CO)[C@@H](O)CC(=O)C(=O)O | 14.7% | inactive | inactive | inactive | 
O=C1C2CC3CC1CC(O)(C3)C2 | 6.58% | inactive | inactive | inactive | 
CC(C)(C)NCC(O)CSc1nc(-c2ccc(C(N)=O)s2)cs1 (stereo not drawn) | 20.6% | inactive | inactive | inactive | 
C=CC[N+]1([C@H]2C[C@H]3[C@@H]4CC[C@H]5C[C@H](O)[C@@H](N6CCOCC6)C[C@]5(C)[C@H]4CC[C@]3(C)[C@H]2OC(C)=O)CCCC1 | -0.733% | inactive | inactive | inactive | 
CCN1C(=O)NC(c2ccccc2)C1=O (stereo not drawn) | 13.2% | inactive | inactive | inactive | 
C[S+](C)CCC(N)C(=O)O (stereo not drawn) | 3.96% | inactive | inactive | inactive | 
O=C(O)/C=C/c1ccccc1 | 0.36% | inactive | inactive | inactive | 
N=C(N)n1cccn1 | 13.6% | inactive | inactive | inactive | 
O=C(O)c1ccc(NC2OC[C@@H](O)[C@H](O)[C@H]2O)cc1 (stereo partly drawn) | -2.1% | inactive | inactive | inactive | 
CC(C)CCC[C@@H](C)[C@H]1CC[C@H]2[C@@H]3CC[C@@H]4C[C@H](O)CC[C@]4(C)[C@H]3CC[C@]12C | -3.57% | inactive | inactive | inactive | 
CCCCCCCCCc1ccc(OCCOCCO)cc1 | -0.96% | inactive | inactive | 4.61 µM (active) | 
O=C(O)C1=C(CSc2nnnn2CS(=O)(=O)O)CS[C@@H]2[C@H](NC(=O)[C@H](O)c3ccccc3)C(=O)N12 | -5.8% | inactive | inactive | inactive | 
CC(=O)Nc1c(I)c(C(=O)O)c(I)c(N(C)C(C)=O)c1I | -0.708% | inactive | inactive | inactive | 
Cc1ccc(S(=O)(=O)NC(=O)N[C@@H](C)Cc2ccccc2)cc1 | 23.6% | inactive | inactive | inactive | 
CC1=CC(=C(c2ccc(N)cc2)c2ccc(N)cc2)C=CC1=N |  | 15.8 µM (active) | 14.6 µM (active) | 14.6 µM (active) | 7.94 µM (active)
CC(=O)Oc1cccc2c1C(=O)c1c(OC(C)=O)cc(C(=O)O)cc1C2=O | -7.57% | inactive | inactive | inactive | 
O=C(O)COc1ccccc1/C=N/NC(=O)c1ccncc1 | 1.32% | inactive | inactive | inactive | 

Structure (SMILES) | max response [1] | Potency [2] | Potency [3] | Potency [4] | Potency [1]
CO/N=C(\C(=O)N[C@@H]1C(=O)N2C(C(=O)O)=C(CSC(=O)c3ccco3)CS[C@H]12)c1csc(N)n1 | -2.3% | inactive | inactive | inactive | 
S=C=Nc1ccc(N=C=S)cc1 | -17.1% | inactive | inactive | inactive | 
CC1(C)[C@@H]2CC[C@@]1(C)[C@H](OC(=O)CSC#N)C2 | -3.31% | inactive | inactive | inactive | 
O=P(O)(O)OC[C@H](O)CO | -1.62% | inactive | inactive | inactive | 
CC(=O)Nc1ccc(OC(C)=O)cc1 | -5.2% | inactive | inactive | inactive | 
CCC(C(=O)NC(N)=O)c1ccccc1 (stereo not drawn) | 7.61% | inactive | inactive | inactive | 
CC(C)(C)C(=O)OCC(=O)[C@H]1CC[C@H]2[C@@H]3CCC4=CC(=O)CC[C@]4(C)[C@H]3CC[C@]12C | 6.08% | inactive | inactive | inactive | 
OC[C@H]1OC([S-])[C@H](O)[C@@H](O)[C@@H]1O.[Au+] (stereo partly drawn) | -13.3% | inactive | inactive | inactive | 
CC1CCCCN1CCCOC(=O)c1ccccc1 (stereo not drawn) | 6.88% | inactive | inactive | inactive | 
NC(Cc1ccccc1)C(=O)O (stereo not drawn) | 3.95% | inactive | inactive | inactive | 
CC[C@H]1NC(=O)[C@@H](NC(=O)c2ncccc2O)[C@@H](C)OC(=O)[C@H](c2ccccc2)NC(=O)[C@@H]2CC(=O)CCN2C(=O)[C@H](Cc2ccccc2)N(C)C(=O)[C@@H]2CCCN2C1=O | 3.22% | inactive | inactive | inactive | 
CO/N=C(\C(=O)N[C@@H]1C(=O)N2C(C(=O)[O-])=C(C[n+]3ccc(N)n3CCO)CS[C@H]12)c1csc(N)n1 | -6.21% | inactive | inactive | inactive | 
Oc1ccc(Cl)c2c1CCC2 | -5.98% | inactive | inactive | inactive | 
C[C@@H](O)[C@H]1C(=O)N2C(C(=O)[O-])=C(SC3Cn4cnc[n+]4C3)[C@H](C)[C@H]12 (stereo partly drawn) | -4.53% | inactive | inactive | inactive | 
CC(C)c1nc(N(C)S(C)(=O)=O)nc(-c2ccc(F)cc2)c1/C=C/C(O)CC(O)CC(=O)O (stereo not drawn) | 12% | inactive | inactive | inactive | 
Cn1c(=O)c2c(ncn2CCOC(=O)C(C)(C)Oc2ccc(Cl)cc2)n(C)c1=O | 17.7% | inactive | inactive | 18.4 µM (active) | 
CCCCC[C@H](O)/C=C/[C@H]1[C@H](O)CC(=O)[C@@H]1C/C=C\CCCC(=O)O | 5.55% | inactive | inactive | inactive | 
O=C1CC[C@@H](C(=O)N[C@H]2C[C@@H]2c2ccccc2)N1 | -4.02% | inactive | inactive | inactive | 
O=C(NCCNCC(O)COc1ccc(O)cc1)N1CCOCC1 (stereo not drawn) | -13.8% | inactive | inactive | inactive | 

Structure (SMILES) | max response [1] | Potency [2] | Potency [3] | Potency [4] | Potency [1]
O=C(O)c1cc(O)c2c(c1)[C@H]([C@H]1c3cc(C(=O)O)cc(O)c3C(=O)c3c(O[C@@H]4O[C@H](CO)[C@@H](O)[C@H](O)[C@H]4O)cccc31)c1cccc(O[C@@H]3O[C@H](CO)[C@@H](O)[C@H](O)[C@H]3O)c1C2=O | -8.85% | inactive | inactive | inactive | 
CCCC1C(=O)N2C(N(C)C)=Nc3ccc(C)cc3N2C1=O (stereo not drawn) | 6.87% | inactive | inactive | inactive | 
O=C1c2ccccc2C(=O)C1c1ccc(F)cc1 | 5.59% | inactive | inactive | inactive | 
CCCCCCCCCCCCCCCC(=O)OC[C@@H](O)[C@H]1OC[C@H](O)[C@H]1O | -10.2% | inactive | inactive | inactive | 
C=CC(=O)O | -1.82% | inactive | inactive | inactive | 
C[C@@H]1NC(=O)[C@@H](N)CNC(=O)[C@H](C2CCNC(N)=N2)NC(=O)/C(=C/NC(N)=O)NC(=O)[C@H](CNC(=O)C[C@@H](N)CCCN)NC1=O (stereo partly drawn) | 0.778% and -5.05% | inactive | inactive | inactive | 
NC[C@@H]1O[C@H](O[C@H]2[C@@H](O)[C@H](O[C@@H]3[C@@H](O)[C@H](N)C[C@H](N)[C@H]3O[C@H]3O[C@H](CO)[C@@H](O)[C@H](O)[C@H]3N)O[C@@H]2CO)[C@H](N)[C@@H](O)[C@@H]1O | 20.3% | inactive | inactive | inactive | 
CNC(=O)C[C@@H](N)C(=O)N[C@@H](C(=O)N[C@@H]1C(=O)N2[C@@H]1SC(C)(C)[C@@H]2C(=O)O)c1ccc(O)cc1 | -4.28% | inactive | inactive | inactive | 
CC1CCC(NC(=O)N(CCCl)N=O)CC1 (stereo not drawn) | 3.88% | inactive | inactive | inactive | 
CC[C@H](CC[C@@H](C)[C@H]1CC[C@H]2[C@@H]3CC=C4C[C@@H](O)CC[C@]4(C)[C@H]3CC[C@]12C)C(C)C | 14.2% | inactive | inactive | inactive | 
CCOC(=O)Oc1c(OC)cc(C(=O)O[C@@H]2C[C@@H]3CN4CCc5c([nH]c6cc(OC)ccc56)[C@H]4C[C@@H]3[C@H](C(=O)OC)[C@H]2OC)cc1OC | 3.15% | inactive | inactive | inactive | 
FC(F)(F)COCC(F)(F)F | 3.82% | inactive | inactive | inactive | 
CC(=O)Oc1cccc(C(=O)O)c1OC(C)=O | 10.1% | inactive | inactive | inactive | 
CCOc1cc(-c2nccc3cc(OC)c(OC)cc23)cc(OCC)c1OCC | -3.95% | inactive | inactive | 13 µM (active) | 
CN1CCC(OC(=O)C(Oc2ccc(Cl)cc2)Oc2ccc(Cl)cc2)CC1 | 32.5% | inactive | inactive | inactive | 
C=CC1=C(C(=O)O)N2C(=O)[C@@H](NC(=O)/C(=N\O)c3csc(N)n3)[C@H]2SC1 (stereo in doubt) | 1.2% and 8.54% | inactive | inactive | inactive | 
O=[N+]([O-])O[C@@H]1CO[C@H]2[C@@H]1OC[C@@H]2O | 5.11% | inactive | inactive | inactive | 
CCOC(=O)c1cc(-c2ccccc2)nc2ccc(C)cc12 | -3.36% | inactive | inactive | inactive | 
CN[C@@H]1[C@@H](O[C@H]2O[C@H](CO)[C@@H](N)[C@H](O)[C@H]2O)O[C@H]2C[C@@H](N)[C@@H](O[C@H]3[C@H](O)[C@@H](O)[C@H](N)C[C@@H]3N)O[C@@H]2[C@@H]1O | 4.88% | inactive | inactive | inactive | 
